# Measurements taken from the supplement of paper PMC7156485.
# ± gives the standard deviation of the averaged measurements.
# System: TDF
# Assay: cell number relative to DMSO (% of DMSO); higher = more cells (less growth inhibition / toxicity)
# Conditions: concentration: 10 µM; 24 h
# Procedure, shortened: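 H1.0 nuclear intensity or cell number is expressed as percent of the plate control, with the median of replicates taken. HCC1569 and TDF cells were treated with compounds at 10 µM for 24 h at 37 °C, in triplicate, then fixed and immunostained for H1.0 with DAPI as a nuclear stain. HCC1569 values were smoothed to correct for positional effects.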
# 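Further: TDF denotes transformed human dermal fibroblasts of mesenchymal origin.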
row,SMILES,cell number
1,CCCCCC=CCC=CC=CC=CCC(=O)CCCC(=O)O [5-Ketoeicosatetraenoic acid],95.5
2,O=C1CN(N=Cc2ccc(-c3ccc([N+](=O)[O-])cc3)o2)C(=O)[N-]1.[Na+] [Dantrolene sodium],97
3,Cc1ccc(S(=O)(=O)N2c3ccccc3Oc3ccccc32)cc1 [10-[(4-methylphenyl)sulfonyl]-10H-phenoxazine],11.3
4,CC(N)=NCCCC[C@H](N)C(=O)O.Cl [L-N6-(1-Iminoethyl)lysine hydrochloride],109
5,COc1cc(C2CC(=O)c3c(O)cc(O)cc3O2)ccc1O (stereo not given) [Homoeriodictyol],99.7
6,"CCN(CC)CCOC(=O)c1cc(Cl)c(N)cc1OC.Cl [SDZ-205,557 hydrochloride]",98.8
7,"CCCCCC=CCC=CCC=CCCCCCCC(=O)O [8(Z), 11(Z), 14(Z)-Eicosatrienoic Acid]",101
8,CN1C(C(=O)Nc2ccccn2)=C(O)c2ccccc2S1(=O)=O [Piroxicam],107 ± 3.5
9,NC(=O)c1noc([C@H](CCCC2CCCCC2)CC(=O)NO)n1,95.6
10,CCCCCC(O)C=CC=CCC=CCCCCC(=O)O (stereo not given),97.9
11,CC(N)=NCc1cccc(CN)c1.Cl.Cl [1400W dihydrochloride],119
12,CC1=NN(c2ccc(C(=O)O)cc2)C(=O)/C1=C\c1ccc(-c2cc(C)c(C)cc2[N+](=O)[O-])o1,87.2
13,CCCCCC=CCC=CCC=CC=CC(O)CCCC(=O)O (racemic),93
14,O=C(O)CN(CCOCCOCCN(CC(=O)O)CC(=O)O)CC(=O)O,105
15,O=C(OC1CC2CC3CC(C1)N2CC3=O)c1c[nH]c2ccccc12 (stereo not given) [Dolasetron],84.3
16,CC1(C)CCC2=C(O1)c1ccccc1C(=O)C2=O [beta-Lapachone],25.4 ± 9.7
17,COc1ccnc(CS(=O)c2nc3cc(OC(F)F)ccc3[n-]2)c1OC.O.[Na+] (stereo not given),92.8
18,C=CCc1ccccc1OCC(O)CNC(C)C.Cl (stereo not given) [Alprenolol.HCl],105
19,Nc1nc2ccc(Cl)cc2c2nc(-c3ccco3)nn12,102
20,CN1CCN(CCCN2c3ccccc3Sc3ccc(C(F)(F)F)cc32)CC1.Cl.Cl [Trifluoperazine dihydrochloride],108

row,SMILES,cell number
1,COc1cc2ncnc(Nc3ccc(NC(=O)c4ccccc4)cc3)c2cc1OC [Aurora Kinase Inhibitor II],54.8
2,N#Cc1c(N(CC(=O)[O-])CC(=O)[O-])sc(C(=O)[O-])c1CC(=O)[O-].[Sr+2].[Sr+2],109
3,COc1ccc(C=C2c3ccccc3C(=O)c3ccccc32)cc1O [10-(3-hydroxy-4-methoxybenzylidene)-9(10H)-anthracenone],10.4
4,COc1ccc2c(c1)c(CC(=O)Nc1ccc(NC(C)=O)cc1)c(C)n2C(=O)c1ccc(Cl)cc1 [N-(4-acetamidophenyl)indomethacinamide],70.1
5,CCCCCC(O)C=CC1C(=O)C=CC1CC=CCCCC(=O)O (stereo not given) [Prostaglandin J2],99.5
6,O=C1Nc2ccccc2C1=Cc1c(Cl)[nH]c2ccccc12 [Cdk1 Inhibitor],9.63
7,COc1cc2c(c(OC)c1OC)-c1ccc(OC)c(=O)cc1C(NC=O)CC2 (stereo not given) [N-Formyl-Deacetylcolchicine],92.9
8,CCCCCCCCCCCCCCCC(O)C(N)CO (racemic) [DL-erythro-Dihydrosphingosine],87.8
9,COC(=O)c1ccc2c(c1)NC(=O)C2=C(Nc1ccc(N(C)C(=O)CN2CCN(C)CC2)cc1)c1ccccc1 [Vargatef],106
10,Cc1nnc(SCC2=C(C(=O)[O-])N3C(=O)C(NC(=O)Cn4cnnn4)C3SC2)s1.[Na+] (stereo not given) [Cefazolin sodium],116
11,COc1ccc(C2Sc3ccccc3N(CCN(C)C)C(=O)C2OC(C)=O)cc1.Cl (stereo not given) [Diltiazem hydrochloride],100
12,CCOC(=O)c1ncn2c1CN(C)C(=O)c1cc(F)ccc1-2 [Flumazenil],97.3 ± 3.1
13,CN1C2CCC1CC(OC(=O)c1c[nH]c3ccccc13)C2 (stereo not given) [Tropisetron],92.9
14,CCCCCC(=O)C=CC=CCC=CCC=CCCCC(=O)O [15-Ketoeicosatetraenoic acid],102
15,CC(C)n1c(C=CC(O)CC(O)CC(=O)O)c(-c2ccc(F)cc2)c2ccccc21 (stereo not given) [Fluvastatin],64.5
16,CCCCCC=CCC=CCC=CCC=CCCCC(=O)OC(CO)COC(=O)CCCCCCCCCCCCCCCCC (stereo not given) [1-Stearoyl-2-arachidonoyl-glycerol],104
17,COc1c2ccoc2cc2oc(C)cc(=O)c12 [Visnagin],102
18,O=S(=O)(O)C1CCNCC1 [Piperidine-4-sulphonic acid],101
19,Cn1cnc2c(NCc3ccccc3)nc(NCCO)nc21 [Olomoucine],121
20,CCCCCC(O)C=CC1OC(=O)CC(O)C1CC=CCCCC(=O)O (stereo not given) [11-Dehydro-thromboxane B2],97
